Results filed as inconclusive are left out. Active and inactive are the calls of the source. Calls come from the whole dose curve; as a rule, active = well fitted curve in the direction sought with a large enough effect; inconclusive = small, poorly fitted or top-dose-only effect, or another doubt; inactive = no such curve, though single readings can be large or run the other way.
Potency is the fitted concentration of half-maximal effect.

For the assay, the target named is Lysosomal acid glucosylceramidase (Homo sapiens) (UniProt P04062). As to the kind of experiment: qHTS Assay for Inhibitors and Activators of N370S glucocerebrosidase as a Potential Chaperone Treatment of Gaucher Disease: Primary Screen Confirmation. The settings on record: N370S glucocerebrosidase enzyme activity, fluorogenic substrate; series mostly up to 54 µM. The source says: NIH Chemical Genomics Center [NCGC]
Sequence of Lysosomal acid glucosylceramidase (Homo sapiens) (P04062 whole entry N409S): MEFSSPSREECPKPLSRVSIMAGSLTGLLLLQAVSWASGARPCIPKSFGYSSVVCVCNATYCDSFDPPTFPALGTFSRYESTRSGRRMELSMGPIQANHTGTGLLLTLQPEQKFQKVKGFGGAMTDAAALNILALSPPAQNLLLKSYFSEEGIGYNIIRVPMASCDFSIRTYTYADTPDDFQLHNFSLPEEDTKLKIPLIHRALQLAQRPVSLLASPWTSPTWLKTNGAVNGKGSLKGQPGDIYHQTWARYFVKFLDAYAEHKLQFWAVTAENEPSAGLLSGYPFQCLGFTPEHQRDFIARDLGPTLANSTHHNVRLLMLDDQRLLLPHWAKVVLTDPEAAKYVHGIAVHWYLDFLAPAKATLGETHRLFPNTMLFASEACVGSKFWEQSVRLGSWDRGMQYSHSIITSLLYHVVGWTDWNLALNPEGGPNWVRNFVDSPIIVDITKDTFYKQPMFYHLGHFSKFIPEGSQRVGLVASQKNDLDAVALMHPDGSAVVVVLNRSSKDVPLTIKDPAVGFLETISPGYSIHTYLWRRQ
NIH Molecular Libraries Probe Production Centers Network [MLPCN]
Assay Submitter (PI): Wei Zheng
Glucocerebrosidase (GC) catalyzes the hydrolysis of beta-glucocerebroside to glucose and ceramide in lysosomes. Mutations in the glucocerebrosidase gene result in Gaucher disease, an autosomal recessive lysosomal storage disorder. Many of the mutations encountered in patients with Gaucher disease are missense alterations that may cause misfolding, decreased stability and/or mistrafficking of this lysosomal protein. […] These inhibitors include iminosugar analogs and three non-iminosugar inhibitors identified from a previous HTS of 62,000 compounds with the wild type recombinant enzyme. However, the enhancement of enzyme activity by the chaperone action of an enzyme inhibitor must be balanced against the direct inhibition of the enzyme. An enzyme activator could also function as a chaperone by binding to the enzyme and helping to correct its misfolding and mistrafficking. While activators for GC have not yet been identified, they may have better therapeutic potential than inhibitors. Therefore the discovery and development of chemical activators may provide a new strategy for the chaperone therapy.
We have optimized a new assay using N370S mutant GC derived from the spleen of a Gaucher patient. […] In addition, the MLPCN compound library has expanded, which increases the chance of finding new and better probes.
NCGC Assay Protocol Summary:
This is a fluorogenic enzyme assay with 4-methylumbelliferyl-beta-D-glucopyranoside as the substrate and N370S glucocerebrosidase from human spleen homogenate as the enzyme preparation. Upon the hydrolysis of this fluorogenic substrate, the resulting product, […] which can be detected by a standard fluorescence plate reader. Data were normalized to the controls for basal activity (without enzyme) and 100% activity (with enzyme). The AC50 values were determined from concentration-response data modeled with the standard Hill equation.
Assay buffer: 50 mM citric acid (titrated with potassium phosphate to pH 5.0), 100 mM potassium chloride, 10 mM sodium chloride, 1 mM magnesium chloride, 0.01% Tween-20.
1536-well assay protocol:
(1) Add 2 ul/well of spleen homogenate (27 ug final)
(2) Add 23 nL compounds in DMSO solution. The final titration was 0.5 nM to 58 uM.
(3) Add 2 ul of substrate (1 mM final)
(4) Incubate at 37C for 40 min.
(5) Add 2 ul stop solution (1M NaOH and 1M Glycine mixture, pH 10)
(6) Detect the assay plate in a ViewLux plate reader (PerkinElmer) with Ex=365 nm and Em=440nm.
Keywords: Glucocerebrosidase, beta-glucosidase, Gaucher Disease, pharmacological chaperone, chaperone therapy, high throughput screening, glucocerebrosidase inhibitor, MLSMR, MLSCN, NIH Roadmap, qHTS and NCGC
As to `O=S(=O)(c1cccnc1)N1CCN(c2nc(-c3cccs3)nc3ccccc23)CC1`, the Potency was 3180 nM (active).

With `COc1cccc(S(=O)(=O)N2CCN(c3nc(-c4cccs4)nc4ccccc34)CC2)c1`, the Potency was 819 nM (active).

Consider `CCOC(=O)c1ccc(Nc2cc(C)nc(-c3ccccc3)n2)cc1`, for which the Potency is 10300 nM (active).

`Cc1cccn2c(=O)c3cc(C(=O)NCCc4ccccc4)sc3nc12`: the Potency entry was “inactive”.

Regarding `Cc1ccc(S(=O)(=O)N(C)CCCN(C)c2nc(-c3cccs3)nc3ccccc23)cc1`, the Potency is 2530 nM (active).

In the case of `CS(=O)(=O)N1CCN(c2nc(-c3cccs3)nc3ccccc23)CC1`, the Potency is 11400 nM (active).

As for `Clc1ccccc1-c1nccc(NCc2ccccc2)n1`, the Potency was 8910 nM (active).

Consider `Cc1ccc(S(=O)(=O)N2CCN(c3nc(C(N)=O)nc4ccccc34)CC2)cc1`, for which the Potency was 13000 nM (active).

As for `Cc1ccc(S(=O)(=O)N2CCN(c3nc(-c4cccs4)nc4cccnc34)CC2)cc1`, the Potency is 2530 nM (active).

With `COc1ccc2cc(C(=O)NCc3ccccc3)c(=O)oc2c1`, the Potency result was “inactive”.

Consider `c1ccc2c(NCC3CCCO3)nc(N3CCOCC3)nc2c1` (stereo not given), for which the Potency result is “inactive”.

Turning to `O=S(=O)(c1cccc(Br)c1)N1CCN(c2nc(-c3cccs3)nc3ccccc23)CC1`, the Potency is 2530 nM (active).

In the case of `NS(=O)(=O)c1ccc(S(=O)(=O)N2CCN(c3nc(-c4cccs4)nc4ccccc34)CC2)cc1`, the Potency was 3260 nM (active).

For the molecule `CCN1CCN(c2nc3c(C)cccn3c(=O)c2/C=C(\C#N)C(=O)NCCOC)CC1`, the Potency result was “inactive”.

With `O=[N+]([O-])c1cccc(S(=O)(=O)N2CCN(c3nc(-c4cccs4)nc4ccccc34)CC2)c1`, the Potency is 2530 nM (active).

Take `CC(C)C(C)NC(=O)CSc1nc2scc(-c3ccco3)c2c(=O)n1-c1ccccc1` (stereo not given): the Potency result was “inactive”.

Consider `Cc1ccc(S(=O)(=O)N2CCN(c3nc(-c4cscn4)nc4ccccc34)CC2)cc1`, for which the Potency is 4110 nM (active).

`NCCCNc1ccc(Br)cn1`: the Potency entry is “inactive”.

Turning to `NCCCN(Cc1ccc(Cl)c(Cl)c1)c1ccc(Br)cn1`, the Potency is 18300 nM (active).

Consider `CN1CCOc2cc(S(=O)(=O)N3CCN(c4nc(-c5cccs5)nc5ccccc45)CC3)ccc21`, for which the Potency is 580 nM (active).

On to `CCCCNC(=O)c1cc2c(=O)n3cccc(C)c3nc2s1`, for which the Potency result was “inactive”.

Regarding `CC(C)(C)C(=O)OCCNc1nc(-c2ccccc2)nc2ccccc12`, the Potency is 1420 nM (active).

In the case of `Cc1cc(C)nc(NC(=O)Cc2ccc(Cl)cc2)c1`, the Potency entry is “inactive”.

As for `N#C/C(=C\c1c(Oc2ccccc2Cl)nc2ccccn2c1=O)C(=O)NC1CCS(=O)(=O)C1` (stereo not given), the Potency entry was “inactive”.

On to `Cc1ccc(S(=O)(=O)N2CCN(c3nc(-c4cccs4)nc4ncccc34)CC2)cc1`, for which the Potency is 2250 nM (active).

For the molecule `O=S(=O)(/C=C/c1ccccc1)N1CCN(c2nc(-c3ccccc3)nc3ccccc23)CC1`, the Potency is 11600 nM (active).

With `O=C(NCCCc1cnc[nH]1)NCCCN(Cc1ccc(Cl)c(Cl)c1)c1ccc(Br)cn1`, the Potency is 1030 nM (active).

Turning to `COc1ccc(S(=O)(=O)N2CCN(c3nc(-c4cccs4)nc4ccccc34)CC2)cc1OC`, the Potency is 1160 nM (active).

In the case of `S=C(NCCCc1cnc[nH]1)NCCCN(Cc1ccc(Cl)cc1)c1ccc(Br)cc1`, the Potency was 1130 nM (active).

Take `CC(=O)NCCCN(Cc1ccc(Cl)c(Cl)c1)c1ccc(Br)cn1`: the Potency result was “inactive”.

Regarding `O=S(=O)(c1nccs1)N1CCN(c2nc(-c3cccs3)nc3ccccc23)CC1`, the Potency was 7300 nM (active).

Consider `O=S(=O)(c1ccc(F)cc1)N1CCN(c2nc(-c3ccccc3)nc3ccccc23)CC1`, for which the Potency was 6510 nM (active).

`COc1ccc(S(=O)(=O)N2CCN(c3nc(-c4ccccc4)nc4ccccc34)CC2)cc1`: the Potency was 3660 nM (active).

`COc1ccc(N(CC(=O)NC2CCCCC2)S(=O)(=O)c2c(C)[nH]c(=O)[nH]c2=O)cc1`: the Potency is 11200 nM (active).

For the molecule `Cc1cc2nn(-c3ccc(Cl)cc3)nc2cc1N`, the Potency result was “inactive”.

With `COc1ccc(-c2cc3ccc(OCC(C)=O)cc3oc2=O)cc1`, the Potency entry was “inactive”.

For the molecule `CN1CCN(CCCNC(=O)c2ccc(/C=C3\Oc4ccccc4N(Cc4ccccc4F)C3=O)cc2)CC1`, the Potency entry was “inactive”.

With `Cc1cccc(NC(=O)Nc2cccc(C)n2)n1`, the Potency result is “inactive”.

Take `COc1ccccc1S(=O)(=O)N1CCN(c2nc(-c3cccs3)nc3ccccc23)CC1`: the Potency was 730 nM (active).

`Oc1cccc(Nc2nc(-c3ccccc3Cl)nc3ccccc23)c1`: the Potency was 2060 nM (active).

The values above are taken from PubChem BioAssay AID2590 (National Center for Advancing Translational Sciences (NCATS), 2010).
